The campaign covered roughly 48,000 compounds. About 13,000 (27%) showed an effect of 50% or more. The list shows a part of the results.

The subject of the experiment is Wolbachia pipientis. Put plainly: Anti-Wolbachia Cell-Based Screen. Type of experiment: functional. Set-up: scale not given: in the data most compounds retested in dose-response had high values. The settings on record: 5 µM.
In the case of `O=C(c1cccs1)N1CCOCC2(C1)CN(c1ccccc1)C(=O)CO2` (stereo not drawn), the “Percent Effect” value was determined as 85.77%. `COc1cccc2c1OCC(CNC(=O)CCCN1CCOCC1)C2` (stereo not drawn): the “Percent Effect” value was determined as 2.111%. Turning to `COc1ccc(CN(CCC#N)CCN2CCOCC2)c(OC)c1`, the “Percent Effect” value came to 118.6%.

As to `OCc1c(Cl)ncn1-c1ccccc1`, the “Percent Effect” value was 94.93%.

With `CCOc1ccccc1-c1cc(N)[nH]n1.Cl`, the “Percent Effect” value came out at 107%. As for `CCC(=O)N1CCN(c2cc(N(C)C)cnn2)CC1`, the “Percent Effect” value is reported as 6.449%.

As to `Cc1noc(C2CCCN(C(=O)c3scnc3Cl)C2)n1` (stereo not drawn), the “Percent Effect” value is given as 3.125%.

In the case of `Cc1c(NC(=O)N(C)CCCc2cnn(C)c2)cnn1C`, the “Percent Effect” value came to -9.365%. `COc1ccc(COCC(O)CNC(=O)c2cc(C)cc(C)c2)cc1` (stereo not drawn): the “Percent Effect” value was 13.74%. On to `CN(C)c1nccc(N(C)Cc2nc3ccccc3n2C)n1`, for which the “Percent Effect” value is given as -8.65%.

As to `CC(C)(CNC(=O)OC(C)(C)C)NC(=O)C1CC(=O)N(C2CC2)C1` (stereo not drawn), the “Percent Effect” value was found to be 10.96%. Under `O=C(NCc1ccc(-n2cncn2)nc1)c1cnccn1` stands 91.78%; under `COc1ccc(OC)c(-n2cnnc2CN)c1`, -14.69%; under `COCCn1/c(=N\C(=O)CN(C)S(C)(=O)=O)sc2cc(Cl)ccc21`, -11.47%. As to `CC(C)c1nnc(NC(=O)CCc2cc(F)ccc2F)[nH]1`, the “Percent Effect” value came to -72.05%. Consider `CC(=O)N1CCCC1C(=O)NCCOc1cccc(F)c1` (stereo not drawn), for which the “Percent Effect” value was found to be 92.85%. Regarding `CN(Cc1cc(Br)cn1C)C(=O)Cc1cccc(O)c1`, the “Percent Effect” value was -22.7%. As to `CC(C)n1cnnc1CN(C)C(=O)C1CCCN(C2CCN(C)CC2)C1` (stereo not drawn), the “Percent Effect” value came to 110.4%. Take `Cc1ccc(NC(=O)C2CSCN2C(=O)c2cnccn2)c(C)c1` (stereo not drawn): the “Percent Effect” value was -0.3998%. As to `COc1cc(CN2CCCC[C@]3(C)NC(=O)CC[C@H]23)ccc1F`, the “Percent Effect” value amounted to 73.04%. As to `CCCNC(=O)N1CCc2ccc(S(=O)(=O)N3CCCC3)cc2C1`, the “Percent Effect” value is -4.985%. As to `CNCc1cn(CC2CCN(CC(C)(C)CN3CCCC3)CC2)nn1`, the “Percent Effect” value was -11.44%. For the compound `Cc1ccc(CNC(=O)CC2C(=O)NCCN2Cc2ccccc2C)s1` (stereo not drawn), the “Percent Effect” value is recorded as 4.539%.

For `CCOC(=O)c1nc(CN2CCN(C(C)C(=O)NC3CC3)CC2)cs1` (stereo not drawn), the “Percent Effect” value was -13.36%. `O=c1cc(-c2cccnc2)nc(-c2ccc(CN3CC[C@H](O)C3)cc2)[nH]1`: the “Percent Effect” value was -0.3576%.

In the case of `CC(C)NC(=O)CS(=O)(=O)c1cc2c(cc1Cl)OCCO2`, the “Percent Effect” value came to -3.378%. On to `Cc1cccc(CN2CCC3(CCCN(C(=O)N(C)C)C3)C2=O)n1.O=C(O)C(F)(F)F` (stereo not drawn), for which the “Percent Effect” value is listed as -4.614%. With `COc1ccccc1-c1c[nH]c(C2CCCN2)n1.Cl.Cl` (stereo not drawn), the “Percent Effect” value is -20.8%. As to `CCC(C)NC(=O)NCCCn1nc2ccccn2c1=O` (stereo not drawn), the “Percent Effect” value was -2.078%. Under `CCc1nc(CN2CCN(c3ncnc4cc(F)ccc34)CC2)no1` stands -16.98%; under `CCN1CC(C(=O)N2CCN(CCn3cccc3)CC2)CC1=O` (stereo not drawn), -5.842%. Take `CN1CCC/C1=N\S(=O)(=O)c1ccc(NC(=O)c2ccc(Cl)s2)cc1`: the “Percent Effect” value is recorded as 40.68%. With `O=C(c1cccnc1-n1cncn1)N1CCN(C2CCCC2)CC1`, the “Percent Effect” value is given as 9.271%. On to `O=C(NCC1CCOC1)c1csc(-c2ccccc2)n1` (stereo not drawn), for which the “Percent Effect” value stood at 102.2%. Consider `O=c1cc(CN2CCCC(CCc3c(F)cccc3F)C2)[nH]c(=O)[nH]1` (stereo not drawn), for which the “Percent Effect” value is listed as -9.358%.

Consider `CC(=O)N(Cc1noc(C2CC2)n1)C1CCN(Cc2cccnc2)C1` (stereo not drawn), for which the “Percent Effect” value came out at 56.34%. Under `Cl.c1cnc2[nH]c(C3CCCNC3)c(CN3CCCOCC3)c2c1` (stereo not drawn) stands 94%. For `CCOCC1CN(C(=O)c2ccsc2)Cc2nn(C)cc21` (stereo not drawn) the value was -7.597%; for `CC(c1nc(C2CC2)no1)N1CCN(CCn2ccccc2=O)CC1` (stereo not drawn), -4.377%. On to `CN(Cc1ccco1)Cc1cnc2n1CCN(c1ncccn1)CC2.O=C(O)C(F)(F)F`, for which the “Percent Effect” value is 6.885%. For `Cc1nccn1C1(C(=O)O)CCN(Cc2ccc3c(c2)OCCO3)CC1` the value was -9.809%. As to `CC(=O)N1CCN(C(=O)C(C)Nc2ccc3ncsc3c2)CC1` (stereo not drawn), the “Percent Effect” value is recorded as -9.61%. Under `Cc1nccn1C1CCCN(C(=O)c2ccnc(-n3ccnc3)c2)C1` (stereo not drawn) stands 102.3%; under `CN1CCc2ccc(NCc3cccs3)cc2C1=O`, -3.883%. On to `CCN(CC)C(=O)CN(C)C1CCc2ccccc21` (stereo not drawn), for which the “Percent Effect” value was -5.842%. In the case of `CCc1nn2c(=N)c(C#N)n[nH]c2c1-c1ccc(OC)cc1`, the “Percent Effect” value amounted to 103%.

As for `Cc1ccc(CN2CCCC(c3nnc(CN4CCCCC4)n3C)C2)s1` (stereo not drawn), the “Percent Effect” value came out at 9.152%. As to `Cc1cc(CN2CCN(C(=O)NCCCc3cn[nH]c3C)CC2)on1`, the “Percent Effect” value is -23.87%. For `CCc1cnc(CNc2ccc(C(=O)NCc3ccco3)cc2C)o1`, the “Percent Effect” value amounted to 4.048%. Take `CCCc1nnc(NC(C)c2ccc3c(c2)OCCO3)o1` (stereo not drawn): the “Percent Effect” value is 16.29%. `Cc1ccc(CNc2ccc(N3CCC(CO)CC3)cn2)o1`: the “Percent Effect” value is listed as -69.41%. Consider `CCCc1nn(Cc2ccc(Br)s2)c(=O)o1`, for which the “Percent Effect” value is listed as 114.1%. For `CO[C@H]1CCN(C2CCOCC2)C[C@@H]1Cc1ccccc1.O=C(O)C(F)(F)F` the value was -3.139%.

The record behind these values is ChEMBL document CHEMBL3988442, “University of Dundee, Small-Polar-MMV Screening Library” (2021).
